# Measurements from publication PMC4336329 (PLoS ONE, 2015).
# Out of some 310,000 compounds screened, about 14,000 (4.5%) showed an effect of 50% or more. Effects have a minus sign here. What follows is part of a selection rich in strong results, with near analogues and random picks from the rest.
# Target: human ether-à-go-go-related gene (hERG) potassium channel (human, UniProt Q12809)
# Test: primary screen, population patch clamp on CHO cells stably expressing hERG; higher = less effect of the substance
# Protocol: Briefly, Chinese hamster ovary (CHO) cells stably expressing the hERG channel were dislodged from tissue culture flasks and dispensed into PPC plates. […] During the recording, background leak currents were estimated by a 100 ms step to -80 mV from an initial holding potential of -70 mV and subtracted from the subsequent current measurement. The campaign was conducted in two phases using slight differences in recording protocol. In the first phase, the initial voltage pulse used a 100 ms step to -30 mV from a holding potential of -70 mV, a 2 s conditioning step to +25 mV, and a 2 s test step to -30 mV. During the second phase of the screen, the potential during the conditioning step was raised to +45 mV. In both phases of the campaign, a secondary voltage pulse was applied using the same parameters as the second phase initial pulse. The initial and secondary pulses were applied in the absence of compound, and upon application of 1 μM and 10 μM test concentrations. […]
# 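Note: peak tail current of the secondary pulse compared with the same well before compound.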
# human ether-à-go-go-related gene (hERG) potassium channel, sequence (Q12809 whole entry, looked up): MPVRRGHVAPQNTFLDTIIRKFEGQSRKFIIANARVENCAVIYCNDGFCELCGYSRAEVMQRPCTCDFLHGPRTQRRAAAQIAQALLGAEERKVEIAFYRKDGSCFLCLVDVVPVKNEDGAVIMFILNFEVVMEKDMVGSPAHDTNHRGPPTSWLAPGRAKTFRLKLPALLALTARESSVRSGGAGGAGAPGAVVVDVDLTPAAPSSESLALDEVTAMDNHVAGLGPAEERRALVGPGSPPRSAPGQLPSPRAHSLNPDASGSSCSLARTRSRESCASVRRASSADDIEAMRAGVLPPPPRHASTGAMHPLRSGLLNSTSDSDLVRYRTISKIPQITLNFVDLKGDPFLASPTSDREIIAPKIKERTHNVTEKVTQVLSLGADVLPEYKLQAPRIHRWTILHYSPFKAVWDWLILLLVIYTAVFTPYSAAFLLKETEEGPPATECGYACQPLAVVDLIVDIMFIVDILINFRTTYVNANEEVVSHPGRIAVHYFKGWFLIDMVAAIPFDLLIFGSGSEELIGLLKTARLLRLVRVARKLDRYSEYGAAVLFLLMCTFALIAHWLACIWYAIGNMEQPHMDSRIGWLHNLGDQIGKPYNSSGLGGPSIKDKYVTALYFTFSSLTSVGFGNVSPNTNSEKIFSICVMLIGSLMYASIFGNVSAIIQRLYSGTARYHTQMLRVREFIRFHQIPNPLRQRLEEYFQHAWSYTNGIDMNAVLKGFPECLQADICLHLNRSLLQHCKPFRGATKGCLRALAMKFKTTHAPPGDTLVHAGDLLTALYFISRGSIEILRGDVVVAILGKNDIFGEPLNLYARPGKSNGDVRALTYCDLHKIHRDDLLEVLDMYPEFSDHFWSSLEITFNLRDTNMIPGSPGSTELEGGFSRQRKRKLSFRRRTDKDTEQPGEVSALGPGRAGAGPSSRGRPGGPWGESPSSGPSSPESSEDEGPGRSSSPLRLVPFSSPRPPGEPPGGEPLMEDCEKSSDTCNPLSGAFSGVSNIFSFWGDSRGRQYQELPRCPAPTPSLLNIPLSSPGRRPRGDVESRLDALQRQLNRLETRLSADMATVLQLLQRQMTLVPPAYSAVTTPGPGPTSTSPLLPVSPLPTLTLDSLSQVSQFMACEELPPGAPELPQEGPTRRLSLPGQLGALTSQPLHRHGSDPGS
row,SMILES,"hERG current change (%, negative = inhibition) at 10uM"
1,CSc1nc2c(cc1C#N)CCCCC2,7.65%
2,OC1CCCN(c2ncnc3c2nnn3Cc2c(F)cccc2Cl)C1 (stereo not shown),0.989%
3,CCCC(c1nnnn1C(C)(C)CC)N1CCN(C(=O)c2ccco2)CC1.Cl (stereo not shown),-54%
4,O=c1c2ccccc2nc(SCCN2CCOCC2)n1CCc1ccccc1,-15.4%
5,Cc1cc(NC(=O)CSc2nnc3c(C)cc4cc(C)c(C)cc4n23)no1,20%
6,O=C(CN1C(=O)C2CCCCC2C1=O)Nc1ccccc1N1CCCC1 (stereo not shown),1.43%
7,O=C(O)c1c2c(nc3ccccc13)CCCCC2,15.8%
8,CC1=C(C#N)C(c2ccccc2)C2=C(N1)c1ccccc1C2=O (stereo not shown),1.22%
9,O=C(Nc1ccccc1N1CCCC1)C1CCN(C(=O)c2ccc(Cl)cc2)CC1,-59.8%
10,Cc1ccc(C)c(NC(=S)N2CCN(Cc3ccccc3)CC2)c1,11.2%
11,C[N+](C)(CC#Cc1ccccc1)CC(=O)c1ccccc1.[Br-],-13.5%
12,CC(=O)N1N=C(c2cccc([N+](=O)[O-])c2)OC1(C)CC(=O)Nc1ccccc1 (stereo not shown),-12%
13,CCOC(=O)c1c(OCCO)nn(-c2ccccc2)c1N,14.1%
14,CC(C)C(NC(=O)OCc1ccccc1)C(=O)OCC(=O)N1C(C)CCCC1C (stereo not shown),4.95%
15,COc1ccc(/C=C2/SC(=S)N(CCCC(=O)Nc3cccc(O)c3)C2=O)cc1,9.11%
16,COc1ccccc1OCC(=O)Nc1ccccc1C(=O)NC1CC1,-8.86%
17,CC1CCN(S(=O)(=O)c2ccc3ncn(CC(=O)N(C)Cc4ccccc4)c(=O)c3c2)CC1,-61.7%
18,CCN(CC)C(=O)N1CCN(C(=O)N2CCOCC2)CC1,29.8%
19,COc1ccc(NS(=O)(=O)c2cc3c4c(c2)C(C)C(=O)N4CCC3)cc1 (stereo not shown),10.3%
20,COc1ccc(CCNC(=O)c2cc3c(=O)n4ccccc4nc3n(C3CCCCC3)c2=N)cc1,-81.3%
21,Br.CCn1c(=N)n(CC(=O)c2ccc(Br)s2)c2ccccc21,-69.3%
22,Cc1cc(C)n(-c2c(F)c(F)c(COC(=O)c3ccccc3)c(F)c2F)n1,5.11%

row,SMILES,"hERG current change (%, negative = inhibition) at 10uM"
1,CC(=O)N1CCN(c2nc(-c3cccs3)nc3ccccc23)CC1,-63.2%
2,CN(C)CCCn1c(=O)n(C2CCCCC2)c(=O)c2c3c(sc21)CCCCC3,-53.8%
3,Cn1cc(/C=N/NC(=O)c2cccc([N+](=O)[O-])c2)c2ccccc21,14.8%
4,O=C(NCCc1ccccc1)C1CCN(S(=O)(=O)c2cccnc2)CC1,12.9%
5,CCCC(=O)NC(=S)Nc1cccc(NC(=O)c2ccccc2)c1,-1.54%
6,Cc1ccc(NC2c3ccccc3C(=O)N2CCN2CCOCC2)cc1 (stereo not shown),-12.9%
7,Cc1cc(C)cc(N(CC(=O)N2CCOCC2)S(=O)(=O)c2ccccc2)c1,-56.1%
8,Cc1ccc(CNC(=O)CCn2nc(-c3ccc(Cl)cc3)ccc2=O)cc1,-35.3%
9,COc1ccc(OC)c(NC(=O)Nc2cc(C(=O)O)ccc2C)c1,13.1%
10,COC(=O)C1=C(C)NC2=C(C(=O)c3ccccc32)C1c1cccc(OC)c1 (stereo not shown),4.97%
11,C=CCn1c(SCC(=O)Nc2cc(C)c(Cl)cc2OC)nnc1-c1ccco1,-23.6%
12,O=C(O)c1ccc(Cn2cc(Cl)cn2)cc1,18.7%
13,O=C(COc1ccc2c(c1)C(=O)CC1(CCCCC1)O2)NCc1ccccn1,-33.9%
14,O=C(COc1ccc(CO)cc1)Nc1ccc(F)cc1,0.156%
15,CCc1nc(-c2ccccc2)cc(=O)[nH]1,-6.29%
16,CC(C)(C)c1ccc(S(=O)(=O)/N=C2\C=C(NS(=O)(=O)c3ccccc3)C(=O)c3ccccc32)cc1,-2.61%
17,O=C(NCCc1ccccc1)/C(=N\O)c1ccccc1,7.7%
18,CCOC(=O)C1CCN(c2nc(-c3ccc(C)cc3)nc3ccccc23)CC1,15.4%
19,COc1ccc(-c2nc(CN3CCCCC3c3nccn3C)c(C)o2)c(C)c1C (stereo not shown),-64.9%
20,Br.O=C(CN1CCSC1=NCc1ccccc1)c1ccc(Cl)cc1,-53.9%
21,O=C(NCCCN1CCCC1)Nc1ccccc1[N+](=O)[O-],18.1%
22,COc1ccc(-c2nc3c4ccccc4ccn3c2CN2CCCCC2)cc1OC.Cl,0.736%

row,SMILES,"hERG current change (%, negative = inhibition) at 10uM"
1,Cl.c1ccc(-c2ccc(OCCN3CCOCC3)cc2)cc1,3.74%
2,CCOC(=O)N1CCN(C(=O)Cn2c(C)cc3ccccc3c2=O)CC1,3.68%
3,CCN1CCN(C(c2ccc(F)cc2)c2nnnn2Cc2cccs2)CC1 (stereo not shown),-59.4%
4,Cc1cc(S(=O)(=O)Nc2cccc(Cl)c2)c(C)s1,8.15%
5,O=C(CN1CCN(C(c2ccccc2)c2ccccc2)CC1)N1CCOCC1.O=C(O)C(=O)O,-22.3%
6,COc1ccc2oc(=O)cc(CN3CCOCC3)c2c1,18.3%
7,Cc1noc(NS(=O)(=O)c2ccc(NC(=O)c3ccc(N(C)C)cc3)cc2)c1C,12.2%
8,COc1ccc(N2CCN(C3CCCN(S(=O)(=O)c4ccccc4)C3)CC2)cc1 (stereo not shown),-31.1%
9,Br.O=C(CN1C2=NCCN2c2ccccc21)c1ccc(Br)cc1,-67.6%
10,Fc1ccc2nc(Nc3nc4c(s3)CCCC4)sc2c1,3.62%
11,Cc1cc(C(=O)N/N=C/c2ccc(-c3cccc(Cl)c3)o2)n[nH]1,11.3%
12,C/C=C/c1ccc(OCCCCOc2ccc(OC)cc2)c(OC)c1,-7.09%
13,Nc1nnc(-c2ccccc2)c(-c2ccccc2)n1,-10.7%
14,CNC(=S)NNC(=O)c1cccn(Cc2cccc(C(F)(F)F)c2)c1=O,22.2%
15,COc1ccccc1N(CC(=O)NC1CCCC1)C(=O)C1(C)CC(=O)N=C2C=CC(C)=CN21 (stereo not shown),12.5%
16,COc1cccc2cc(C(=O)NCc3ccccc3Br)c(=O)oc12,19%
17,COc1ccc(N2CCC(CNC(=S)Nc3c(C)cccc3C)C2)cc1 (stereo not shown),-4.72%
18,S=C(Nc1ccc(Cl)cc1Cl)NC1CCN(Cc2ccccc2)CC1,-2.76%
19,CC(C)N1CCN(Cc2ccc3nsnc3c2)CC1CCO (stereo not shown),8.66%
20,Cc1ccc(NC(=O)CCCCCN2C(=O)[C@@H]3Cc4ccccc4CN3C2=O)c(C)c1,2.68%
